Source: PubChem BioAssay
TROY signal inh = TROY signaling inhibition; Q293 LMP1-TROYcd NF-kB luciferase reporter, 4 h; inhibition, % at 10 µM; 0.98% of 360,000 active;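 active means compounds whose plate-normalised and pattern-corrected inhibition of the luciferase reporter signal at the single screening dose is 50% or more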
EWS-Fli block = EWS/Fli transcriptional activity inhibition; A673 NR0B1-luciferase reporter, viability-normalised; inhibition, % at 12.6 µM; 0.67% of 350,000 active; AID 651661;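 active means mean inhibition of at least 50% after viability correction, with every replicate also passing that limit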;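 further: firefly luciferase signal divided by Alamar Blue viability fluorescence both relative to DMSO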
EBV LMP1 NFkB = inhibitors of Epstein-Barr LMP1-induced NF-kappaB reporter; 0.69% of 350,000 active; inhibition, % at 12.5 µM; LMP1-induced NF-kappaB luciferase reporter cells, luminescence; AID 504558; in the data active means inhibition above about 41%;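 further: 0% = neutral control wells and 100% = reference inhibitor control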
TWEAK Fn14 block = blocks TWEAK-Fn14 interaction in a reporter cell assay | TWEAK-stimulated Fn14 reporter cells, luciferase luminescence, 8 h | inhibition, % at 10 µM | 2% of 360,000 active; in the data active means inhibition above about 50%
LGR2 antag = inhibitors of bursicon-induced Drosophila LGR2 receptor cAMP signaling. HEK293 LGR2, CRE-luciferase, bursicon-stimulated, 4 h. inhibition, % at 9.99 µM. 0.35% of 380,000 active;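 active means drop in luminescence signal, shown as inhibition above about 50% in the replicate tests, limit read from the data, passing the limit was not always enough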;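 further: agonist challenge used bursicon conditioned medium at about half maximal strength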
The depositor's hits bear a star. Only some compounds are listed: those with a hit (about 2.5% of all), similar ones and a draw of the others.

For CC(C)OCCCN1CN(S(=O)(=O)c2ccccc2)c2nc3ccccc3nc21 the results were EBV LMP1 NFkB -8 and TWEAK Fn14 block 77*.
Screening COc1ccccc1NC(=O)c1nc(S(=O)(=O)Cc2ccccc2)ncc1Cl returned TROY signal inh 72*, EWS-Fli block 59*, EBV LMP1 NFkB 1, TWEAK Fn14 block 74* and LGR2 antag -17.
Cc1noc(C)c1S(=O)(=O)Nc1ccc2c(c1)C(=O)N([C@H](C)CO)C[C@@H](C)[C@H](CN(C)S(=O)(=O)c1ccc(F)cc1)OCCCC[C@@H](C)O2 was read as EWS-Fli block 6 and LGR2 antag 3.
Screening Nc1nc(N)nc(-c2cc(Cl)ccc2Cl)n1 returned TROY signal inh -4, EWS-Fli block 8, EBV LMP1 NFkB 84*, TWEAK Fn14 block -32 and LGR2 antag -6.
`CC(C)(C)OC(=O)NCCCCCNC(=O)c1nc[nH]c1C(=O)NCC(=O)OCc1ccccc1` gave TROY signal inh 27, EWS-Fli block -1, EBV LMP1 NFkB 10, TWEAK Fn14 block 22 and LGR2 antag 85*.
Cc1cc(/C=C2/NC(=O)N(c3ccccc3)C2=O)c(C)n1C(C)C was read as TROY signal inh 48, EWS-Fli block -60, EBV LMP1 NFkB 2, TWEAK Fn14 block 60* and LGR2 antag -24.
Screening O=C(Nc1ncccc1O)c1cc2ccccc2o1 returned TROY signal inh 19, EWS-Fli block 13, EBV LMP1 NFkB 42*, TWEAK Fn14 block 40 and LGR2 antag 33.
CCCNC(=O)N(C)C[C@@H]1Oc2ncc(C#CC3(O)CCCC3)cc2C(=O)N([C@H](C)CO)C[C@@H]1C was read as EWS-Fli block -1 and LGR2 antag 11.
Screening COc1ccc2c(c1)OC[C@H]1[C@H]2N2C(=O)c3cc(F)ccc3NC(=O)[C@@]2(C)[C@H]1c1ccccc1 returned TROY signal inh 21, EWS-Fli block 2, EBV LMP1 NFkB -4, TWEAK Fn14 block 9 and LGR2 antag 26.
For O=C(O)c1ccc(N/N=C/c2cccc(F)c2)cc1 the results were TROY signal inh -26, EBV LMP1 NFkB -14, TWEAK Fn14 block 59* and LGR2 antag -27.
`COC(=O)CCC(=O)OC1(C)C(=O)C=C2C=C(C3CC3)N(CC3CC3)C=C2C1=O` (configuration not stated) gave TROY signal inh 16, EWS-Fli block 4, EBV LMP1 NFkB 50*, TWEAK Fn14 block -6 and LGR2 antag -4.
For Cc1ccc(S(=O)(=O)N2CCN(C(=O)CSc3nnnn3C)C2)cc1 the results were TROY signal inh 16, EBV LMP1 NFkB 62*, TWEAK Fn14 block -5 and LGR2 antag -5.
Screening CCS(=O)(=O)N1CCCCN2[C@@H](CO)[C@@H](c3ccc(-c4ccccc4C)cc3)[C@@H]2C1 returned EWS-Fli block 2 and LGR2 antag -1.
For O=C1CNC[C@H]2[C@H](c3ccc(C4=CCCC4)cc3)[C@@H](CO)N12 the results were EWS-Fli block -8 and LGR2 antag -2.
COCC(=O)N1[C@H](CO)[C@@H](c2ccccc2)C12CN(C(=O)NC1CCCCC1)C2 was read as EWS-Fli block 4 and LGR2 antag -10.
`COc1ccc(C(=O)O/N=C(\N)c2ccccn2)cc1` gave TROY signal inh 84*, EWS-Fli block 44, EBV LMP1 NFkB 81*, TWEAK Fn14 block 103* and LGR2 antag 103*.
CCOC(=O)C(=CNc1ccc2c(c1)CCN2C(C)=O)C(=O)OCC was read as TROY signal inh 47, EWS-Fli block -15, EBV LMP1 NFkB 49* and TWEAK Fn14 block 19.
CCn1c2ccccc2c2cc(/C=N/O)ccc21 was read as TROY signal inh 34, EWS-Fli block -5, EBV LMP1 NFkB 21, TWEAK Fn14 block 71* and LGR2 antag 27.
Screening Cn1cccc1/C=N/n1c(-c2ccc(Cl)cc2Cl)n[nH]c1=S returned TROY signal inh 3, EBV LMP1 NFkB 84* and TWEAK Fn14 block 4.
Screening CC(CC1C(C#N)=C(N)SC(N)=C1C#N)c1ccccc1 (configuration not stated) returned TROY signal inh 50*, EBV LMP1 NFkB 0 and TWEAK Fn14 block -2.
Screening C[C@H](CO)N1C[C@H](C)[C@H](CN(C)S(=O)(=O)c2ccc(Cl)cc2)Oc2ccc(NC(=O)Cc3ccccc3)cc2CC1=O returned EWS-Fli block 2 and LGR2 antag -5.
C[C@@H]1CCCCO[C@@H](CN(C)CC2CCCCC2)[C@@H](C)CN([C@H](C)CO)C(=O)c2cc(NC(=O)Nc3ccc(C(F)(F)F)cc3)ccc2O1 was read as EWS-Fli block -11 and LGR2 antag -11.
`O=[N+]([O-])c1ccc(N2CCN(Cc3cccc([N+](=O)[O-])c3)CC2)cc1` gave TROY signal inh -5, EWS-Fli block -1, EBV LMP1 NFkB 54*, TWEAK Fn14 block -7 and LGR2 antag 1.
C[C@@H]1CN([C@@H](C)CO)C(=O)CCCn2cc(nn2)CO[C@@H]1CN(C)C(=O)c1ccc2ccn(C)c2c1 was read as EWS-Fli block 1 and LGR2 antag 10.
CCOc1ccc(C(=O)N/N=C/c2ccc(-c3ccc(S(=O)(=O)Nc4ncccn4)cc3)o2)cc1 was read as TROY signal inh 19, EBV LMP1 NFkB 4, TWEAK Fn14 block 13 and LGR2 antag -17.
`CC1CCCN(S(=O)(=O)c2ccc(C(=O)Nc3sc4c(c3C(N)=O)CCN(C)C4)cc2)C1` (configuration not stated) gave TROY signal inh -24, EWS-Fli block 56*, EBV LMP1 NFkB 4, TWEAK Fn14 block -4 and LGR2 antag -2.
O=C(N/N=C/c1ccc([N+](=O)[O-])o1)c1ccncc1 was read as TROY signal inh -1, EWS-Fli block 22, TWEAK Fn14 block 1 and LGR2 antag 10.
COc1ccc(N(Cc2ccccc2)C(=O)CSc2nnc(Cn3nnc4ccccc43)o2)cc1 was read as TROY signal inh 20, EBV LMP1 NFkB -10 and TWEAK Fn14 block -4.
CC(C)NC(=O)Nc1ccc2c(c1)CC(=O)N([C@H](C)CO)C[C@@H](C)[C@@H](CN(C)S(=O)(=O)c1ccccc1)O2 was read as LGR2 antag -2.
COc1ccc(S(=O)(=O)N/N=C\c2ccc([N+](=O)[O-])o2)c(OC)c1 was read as TROY signal inh -6, EBV LMP1 NFkB -1, TWEAK Fn14 block -15 and LGR2 antag 1.
For Cc1ccccc1OCCc1c(C)[nH]c(=S)[nH]c1=O the results were TROY signal inh 20, EWS-Fli block 55*, EBV LMP1 NFkB -7, TWEAK Fn14 block 12 and LGR2 antag -162.
`C(=C\c1ccc2ccccc2n1)/c1ccccc1` gave TROY signal inh 57*, EWS-Fli block 74*, EBV LMP1 NFkB 40, TWEAK Fn14 block 74* and LGR2 antag 94*.
C[C@@H]1CN([C@@H](C)CO)C(=O)Cc2cc(NC(=O)c3ccncc3)ccc2O[C@H]1CN(C)S(=O)(=O)c1ccc(Cl)cc1 was read as EWS-Fli block -4 and LGR2 antag 1.
Screening O=C1C(=O)c2ccc(-c3ccccc3)cc2-c2ccccc21 returned TROY signal inh 83*, EBV LMP1 NFkB 91* and TWEAK Fn14 block 107*.
